Assay results reported in PubChem BioAssay (NCATS).
Several values for one entry are separate records, joined by “and”; a condition that tells them apart may be missing. Identical values can stand only once. Records with an inconclusive call do not appear. Unmarked numbers belong to inactive results. Activity calls are given as the source filed them. Calls follow the shape of the dose curve; as a rule, active = well fitted curve in the direction sought with a large enough effect; inconclusive = small, poorly fitted or top-dose-only effect, or another doubt; inactive = no such curve, though single readings can be large; an effect the other way counts as inactive or inconclusive.

How the values were obtained:
[1] = Quantitative highthroughput screen to assess conditional lethalithy of P12 Ichikawa cells grown in RPMI1640 with untreated serum (RPMI+s) (AID 1963881); conditions: Potency: viability; also: nearly all actives have a fitted effect of over 35% in size; also: potency is read from the fitted curve at half-maximal effect;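 as to viability: series mostly up to about 46 µM; 100% = DMSO wells and 0% = empty wells without cells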
Outline: (§1)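 Each medium arm—HPLM with 10% dialyzed FBS, or RPMI1640 with 5 mM glucose and 10% untreated or dialyzed FBS—was screened against an 11-point, 3-fold compound titration for 48 h at 37 °C, with CellTiter-Glo luminescence as endpoint.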

[2] = Quantitative highthroughput screen to assess conditional lethalithy of SEM cells grown in RPMI1640 with dialyzed fetal bovine serum (RPMI+ds) (AID 1963884);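 also: series mostly up to about 46 µM; 100% = DMSO control wells and 0% = empty wells without cells; nearly all actives have a fitted effect of over 35% in size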
Outline: as §1

[3] = Quantitative highthroughput screen to assess conditional lethalithy of P12 Ichikawa cells grown in RPMI1640 with dialyzed fetal bovine serum (RPMI+ds) (AID 1963880); conditions: Potency: P12-Ichikawa viability; also: nearly all actives have a fitted effect of over 35% in size; also: potency is read from the fitted curve at half-maximal effect;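 as to viability: 100% = DMSO wells and 0% = empty wells on each plate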
Outline: as §1

[4] = Cellular viability qHTS for adrenocortical cancer (ACC) cell line SW-13 (AID 1963989); conditions: SW-13 ACC cells viability, CellTiter-Glo, 48 h; activity (max response): hits give low values; also: nearly all actives have a fitted effect of over 65% in size; also: potency is read from the fitted curve at half-maximal effect;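 as to activity (max response): cells grown in serum-free medium with ITS supplement; % is scaled to controls: 0 for no effect and ±100 for the full control effect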
Outline: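 48 h treatment, SW-13 in ITS/DMEM serum-free; doses up to 46 uM; readout CellTiter-Glo luminescence; curve fit four-parameter logistic.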

[5] = Quantitative highthroughput screen to assess conditional lethalithy of SEM cells grown in Human Plasma-Like Medium with dialyzed fetal bovine serum (HPLM+ds) (AID 1963882); also: series mostly up to about 46 µM; nearly all actives have a fitted effect of over 35% in size
Outline: as §1

[6] = Quantitative highthroughput screen to assess conditional lethalithy of SEM cells grown in RPMI1640 with unreated serum (RPMI+s) (AID 1963883); also: nearly all actives have a fitted effect of over 35% in size; also: potency is read from the fitted curve at half-maximal effect;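 as to viability: 100% = DMSO wells and 0% = empty wells without cells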
Outline: as §1

[7] = Cellular viability qHTS for adrenocortical cancer (ACC) cell line NCI-H295R (AID 1963990); also: potency is read from the fitted curve at half-maximal effect; nearly all actives have a fitted effect of over 60% in size
Outline: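 Compound titrations (up to 46 uM final) are applied to NCI-H295R cultures for 48 h at 37C. Viable cell number is estimated by CellTiter-Glo signal, normalised to DMSO and doxorubicin controls.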

[8] = Quantitative highthroughput screen to assess conditional lethalithy of P12 Ichikawa cells grown in Human Plasma-Like Medium with dialyzed fetal bovine serum (HPLM+ds) (AID 1963879); conditions: Potency: viability
Outline: as §1

CN1CCN(CCCN2c3ccccc3Sc3ccc(Cl)cc32)CC1
Potency [1]: 8.33 µM (active)
Potency [2]: inactive

N#CC(=C(N)Sc1ccc(N)cc1)c1ccccc1C(F)(F)F
Potency [3]: inactive
Potency [1]: 2.96 µM (active)

Nc1ccc(S(=O)(=O)Nc2ccc(Cl)nn2)cc1
activity (max response) [4]: 1.77%

Cc1c(C(=O)NN2CCCCC2)nn(-c2ccc(Cl)cc2Cl)c1-c1ccc(Cl)cc1
Potency [3]: 3.32 µM (active)
Potency [5]: inactive
Potency [6]: inactive
Potency [2]: inactive
Potency [7]: 20.6 µM (active) and 28.2 µM (active)

CC(=O)[C@H]1CC[C@H]2[C@@H]3C=CC4=CC(=O)CC[C@@]4(C)[C@@H]3CC[C@]12C
activity (max response) [4]: -20.4%

COc1ccc(Cc2nccc3cc(OC)c(OC)cc23)cc1OC
Potency [1]: inactive
Potency [5]: inactive

CNC(=O)c1ccc(Nc2cc(Nc3ccccc3S(=O)(=O)C(C)C)c3cc[nH]c3n2)nc1
Potency [8]: 2.35 µM (active)
Potency [6]: 1.48 µM (active)

C[C@@H](Oc1cc(-c2cnn(C3CCNCC3)c2)cnc1N)c1c(Cl)ccc(F)c1Cl
Potency [3]: 18.7 µM (active)
Potency [1]: 16.6 µM (active)
Potency [6]: 9.35 µM (active)
Potency [4]: 3.55 µM (active)
Potency [7]: 3.16 µM (active)

Cc1nc(Nc2ncc(C(=O)Nc3c(C)cccc3Cl)s2)cc(N2CCN(CCO)CC2)n1
Potency [8]: 1.87 µM (active)
Potency [4]: 1.84 µM (active) and 1.41 µM (active)
Potency [7]: 20.6 µM (active) and 25.1 µM (active)

Cc1onc(-c2ccccc2)c1C(=O)N[C@@H]1C(=O)N2[C@@H](C(=O)O)C(C)(C)S[C@@H]12
Potency [3]: 1.05 µM (active)
Potency [1]: 1.32 µM (active)
Potency [5]: inactive
Potency [2]: inactive
